In PubChem BioAssay (NCI):
The panel holds about 83,000 compounds, 20% with a hit somewhere; the sample as a whole holds those more often.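 Testing used 96-well plates and a 48-hour single-concentration exposure. Example: -40 means 40% of the starting cells died.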 The source made the active and inactive calls. How the source made its calls: active means growth percent below 10; inactive means the rest.

Key:
Assay in all cases: NCI-60 one-dose screen, 48 h (100 = growth as untreated, 0 = no growth, -100 = all killed)
Conditions in all cases: 10 µM unless noted
DU-145 prostate = tested on: DU-145 prostate
K-562 leukemia = tested on: K-562 leukemia
MALME-3M melanoma = tested on: MALME-3M melanoma
MDA-MB-231 breast = tested on: MDA-MB-231 breast
RXF 393 renal = tested on: RXF 393 renal
SF-268 CNS = tested on: SF-268 CNS
SF-295 CNS = tested on: SF-295 CNS
SF-539 CNS = tested on: SF-539 CNS
UACC-257 melanoma = tested on: UACC-257 melanoma
M14 melanoma = tested on: M14 melanoma
HCT-15 colon = tested on: HCT-15 colon
HT29 colon = tested on: HT29 colon
SNB-75 CNS = tested on: SNB-75 CNS
SNB-19 CNS = tested on: SNB-19 CNS
U251 CNS = tested on: U251 CNS
PC-3 prostate = tested on: PC-3 prostate
SK-MEL-5 melanoma = tested on: SK-MEL-5 melanoma
UACC-62 melanoma = tested on: UACC-62 melanoma
LOX IMVI melanoma = tested on: LOX IMVI melanoma
SK-MEL-28 melanoma = tested on: SK-MEL-28 melanoma

Measured: growth

Clc1ccc(CO/N=C(\Cn2ccnc2)c2ccc(Cl)cc2Cl)c(Cl)c1
inactive: DU-145 prostate 21% | SF-268 CNS 11.6% | SNB-75 CNS 30.4% | SNB-19 CNS 17.7% | SK-MEL-28 melanoma 28%
active: K-562 leukemia 1.68% | MALME-3M melanoma -50.8% | MDA-MB-231 breast -11.5% | RXF 393 renal -59.8% | SF-295 CNS -13.3% | SF-539 CNS -55.1% | UACC-257 melanoma 6.73% | M14 melanoma -17.4% | HCT-15 colon 6.36% | HT29 colon -19.4% | U251 CNS -21.2% | PC-3 prostate 4.16% | SK-MEL-5 melanoma -93.5% | UACC-62 melanoma 1.19% | LOX IMVI melanoma -47.4%

OCCCCCNC1CCCCC1
inactive: DU-145 prostate 115% | K-562 leukemia 94% | MALME-3M melanoma 97.3% | MDA-MB-231 breast 114% | RXF 393 renal 104% | SF-268 CNS 113% | SF-295 CNS 110% | SF-539 CNS 98% | UACC-257 melanoma 99.5% | M14 melanoma 101% | HCT-15 colon 96.1% | HT29 colon 90.7% | SNB-75 CNS 101% | SNB-19 CNS 112% | U251 CNS 101% | PC-3 prostate 101% | SK-MEL-5 melanoma 96.7% | UACC-62 melanoma 102% | LOX IMVI melanoma 101% | SK-MEL-28 melanoma 95%

Cc1cc(-c2nc3cc(F)ccc3[se]2)cc(F)c1N
inactive: DU-145 prostate 98.4% | K-562 leukemia 95.8% | MALME-3M melanoma 84.9% | MDA-MB-231 breast 63.5% | RXF 393 renal 120% | SF-268 CNS 101% | SF-295 CNS 99.7% | SF-539 CNS 94.7% | UACC-257 melanoma 98.5% | M14 melanoma 90.3% | HCT-15 colon 38.2% | HT29 colon 62.5% | SNB-75 CNS 91.9% | SNB-19 CNS 97.2% | U251 CNS 98.7% | PC-3 prostate 72.7% | SK-MEL-5 melanoma 81% | UACC-62 melanoma 85.7% | LOX IMVI melanoma 90% | SK-MEL-28 melanoma 121%

CCOC(=S)S[C@H]1C[C@@H]2[C@H](CC[C@]3(C)C(=O)CC[C@@H]23)[C@@]2(C)CCC(=O)C=C12
inactive: DU-145 prostate 103% | K-562 leukemia 95.3% | MALME-3M melanoma 107% | MDA-MB-231 breast 95.2% | RXF 393 renal 102% | SF-268 CNS 95.5% | SF-295 CNS 95.7% | SF-539 CNS 99.7% | UACC-257 melanoma 101% | M14 melanoma 102% | HCT-15 colon 101% | HT29 colon 111% | SNB-75 CNS 93.1% | SNB-19 CNS 99.5% | U251 CNS 102% | PC-3 prostate 106% | SK-MEL-5 melanoma 103% | UACC-62 melanoma 94.3% | LOX IMVI melanoma 97.9% | SK-MEL-28 melanoma 104%

CCCCNC(c1ccc(Cl)cc1)C(O)c1ccc(Cl)cc1 (stereo not given)
active: K-562 leukemia 0.937% | MDA-MB-231 breast 5.73% | HT29 colon 4.8% | U251 CNS 6.63% | LOX IMVI melanoma -75.6%
inactive: DU-145 prostate 37.2% | MALME-3M melanoma 39.7% | RXF 393 renal 58.4% | SF-268 CNS 55.9% | SF-295 CNS 41.3% | SF-539 CNS 68.3% | UACC-257 melanoma 86% | M14 melanoma 25.7% | HCT-15 colon 32.7% | SNB-75 CNS 61.9% | SNB-19 CNS 54.6% | PC-3 prostate 42.2% | SK-MEL-5 melanoma 32.7% | UACC-62 melanoma 19.2% | SK-MEL-28 melanoma 45.6%

COc1ccc2nc(NC(=O)COc3cc(/C=C\c4cc(OC)c(OC)c(OC)c4)ccc3OC)sc2c1
inactive: K-562 leukemia 15.6% | MALME-3M melanoma 14.1% | MDA-MB-231 breast 22.7% | SF-268 CNS 42.3% | UACC-257 melanoma 59.5% | M14 melanoma 22.9% | HCT-15 colon 15.5% | HT29 colon 10.3% | SNB-19 CNS 31.5% | U251 CNS 20.4% | PC-3 prostate 30.4% | SK-MEL-5 melanoma 10.8% | UACC-62 melanoma 33.8% | SK-MEL-28 melanoma 43.5%
active: DU-145 prostate 0.406% | RXF 393 renal -19.9% | SF-295 CNS -2.09% | SF-539 CNS -7.12% | SNB-75 CNS -5.27% | LOX IMVI melanoma 8.81%

CC(CO)NC1CCCCC1 (stereo not given)
inactive: DU-145 prostate 105% | K-562 leukemia 104% | MALME-3M melanoma 103% | MDA-MB-231 breast 91.2% | RXF 393 renal 114% | SF-268 CNS 108% | SF-295 CNS 113% | SF-539 CNS 91.8% | UACC-257 melanoma 104% | M14 melanoma 102% | HCT-15 colon 100% | HT29 colon 117% | SNB-75 CNS 86.9% | SNB-19 CNS 102% | U251 CNS 98.9% | PC-3 prostate 105% | SK-MEL-5 melanoma 104% | UACC-62 melanoma 104% | LOX IMVI melanoma 94.3% | SK-MEL-28 melanoma 114%

CN[C@@]1(c2ccccc2Cl)CCCC[C@@H]1NCC1CCCO1 (stereo not given in full)
inactive: DU-145 prostate 111% | K-562 leukemia 100% | MALME-3M melanoma 95.3% | MDA-MB-231 breast 105% | RXF 393 renal 106% | SF-268 CNS 103% | SF-295 CNS 98.2% | SF-539 CNS 97% | UACC-257 melanoma 96.5% | M14 melanoma 101% | HCT-15 colon 104% | HT29 colon 101% | SNB-75 CNS 88.2% | SNB-19 CNS 95.8% | U251 CNS 98.2% | PC-3 prostate 94.2% | SK-MEL-5 melanoma 102% | UACC-62 melanoma 96.5% | LOX IMVI melanoma 97.8% | SK-MEL-28 melanoma 101%

CN1CCC(O)(c2ccc(F)cc2)C(C(=O)c2ccc(F)cc2)C1 (stereo not given)
inactive: DU-145 prostate 107% | K-562 leukemia 99.1% | MALME-3M melanoma 84.6% | MDA-MB-231 breast 104% | RXF 393 renal 103% | SF-268 CNS 106% | SF-295 CNS 110% | SF-539 CNS 96.8% | UACC-257 melanoma 106% | M14 melanoma 106% | HCT-15 colon 107% | HT29 colon 122% | SNB-75 CNS 113% | SNB-19 CNS 95.1% | U251 CNS 107% | PC-3 prostate 98.4% | SK-MEL-5 melanoma 102% | UACC-62 melanoma 100% | LOX IMVI melanoma 94.3% | SK-MEL-28 melanoma 121%

O=P(Oc1ccc(Cl)cc1)(N1CC1)N1CC1
inactive: DU-145 prostate 54.4% | K-562 leukemia 85.3% | MALME-3M melanoma 104% | MDA-MB-231 breast 106% | RXF 393 renal 73.9% | SF-268 CNS 89% | SF-295 CNS 66.2% | SF-539 CNS 81.4% | UACC-257 melanoma 94.8% | M14 melanoma 86.5% | HCT-15 colon 88.7% | HT29 colon 72.5% | SNB-75 CNS 74.2% | SNB-19 CNS 91% | U251 CNS 82.6% | PC-3 prostate 76.1% | SK-MEL-5 melanoma 86.2% | UACC-62 melanoma 58% | LOX IMVI melanoma 83.1% | SK-MEL-28 melanoma 98.3%

N#Cc1c(Br)n(C2OC(CO)C(O)C2O)c2ncnc(N)c12 (stereo not given)
inactive: DU-145 prostate 17.8% | K-562 leukemia 20.8% | MALME-3M melanoma 108% | MDA-MB-231 breast 97.1% | RXF 393 renal 13.8% | SF-268 CNS 55% | SF-295 CNS 87.5% | SF-539 CNS 102% | UACC-257 melanoma 80.3% | M14 melanoma 60% | HCT-15 colon 43.9% | HT29 colon 43.8% | SNB-75 CNS 76.2% | SNB-19 CNS 101% | U251 CNS 69.4% | PC-3 prostate 16.5% | SK-MEL-5 melanoma 95.9% | UACC-62 melanoma 77.9% | LOX IMVI melanoma 57.2% | SK-MEL-28 melanoma 43.7%

CN(C)CCCOc1ccc2c(c1)c(C(=O)C(=O)NCCO)cn2Cc1ccccc1
inactive: DU-145 prostate 106% | K-562 leukemia 106% | MALME-3M melanoma 97.1% | MDA-MB-231 breast 104% | RXF 393 renal 89.1% | SF-268 CNS 97.7% | SF-295 CNS 103% | SF-539 CNS 103% | UACC-257 melanoma 102% | M14 melanoma 101% | HCT-15 colon 105% | HT29 colon 107% | SNB-75 CNS 97.4% | SNB-19 CNS 102% | U251 CNS 96.4% | PC-3 prostate 105% | SK-MEL-5 melanoma 99.8% | UACC-62 melanoma 100% | LOX IMVI melanoma 93% | SK-MEL-28 melanoma 118%

CN(C)C1C(=O)C(C(N)=O)=C(O)C2(O)C(=O)C3=C(O)c4c(O)cccc4C(C)(O)C3CC12.[Cl][Sb]([Cl])[Cl] (stereo not given)
active: MALME-3M melanoma -21.2% | SF-295 CNS -3.24%
inactive: DU-145 prostate 60% | K-562 leukemia 22.9% | MDA-MB-231 breast 79.1% | RXF 393 renal 59.2% | SF-268 CNS 29.7% | SF-539 CNS 20.9% | UACC-257 melanoma 30.1% | M14 melanoma 37% | HCT-15 colon 26.7% | HT29 colon 38.5% | SNB-75 CNS 40.5% | SNB-19 CNS 36.6% | U251 CNS 10.8% | PC-3 prostate 15.9% | SK-MEL-5 melanoma 15.6% | UACC-62 melanoma 26.4% | LOX IMVI melanoma 25.8% | SK-MEL-28 melanoma 47%

CC(=O)OC1C(OC/C2=C/C3[C@@H](C(C)C)CC=C(C)[C@@H]3CC(OC(=O)/C=C/c3cn(C)cn3)[C@]3(C)C=C[C@@]2(O)O3)OCC(O)C1O (stereo not given in full)
active: DU-145 prostate -10.2% | RXF 393 renal -20.6% | SF-295 CNS -3.4% | M14 melanoma -35.7% | HT29 colon 8.89% | SNB-75 CNS -28.6% | SK-MEL-5 melanoma 7.53%
inactive: K-562 leukemia 15.7% | MALME-3M melanoma 48.4% | MDA-MB-231 breast 41.8% | SF-268 CNS 45.1% | SF-539 CNS 11.9% | UACC-257 melanoma 60.7% | HCT-15 colon 36.2% | SNB-19 CNS 37% | U251 CNS 18.2% | PC-3 prostate 26.5% | UACC-62 melanoma 26.5% | LOX IMVI melanoma 35.2% | SK-MEL-28 melanoma 45.7%

COc1cccc2c1c(C(=O)c1ccco1)cn2Cc1ccc(F)cc1
inactive: DU-145 prostate 100% | K-562 leukemia 253% | MALME-3M melanoma 131% | MDA-MB-231 breast 89.9% | RXF 393 renal 131% | SF-268 CNS 114% | SF-295 CNS 122% | SF-539 CNS 113% | UACC-257 melanoma 104% | M14 melanoma 131% | HCT-15 colon 103% | HT29 colon 118% | SNB-75 CNS 121% | SNB-19 CNS 119% | U251 CNS 112% | PC-3 prostate 105% | SK-MEL-5 melanoma 96.3% | UACC-62 melanoma 78.3% | LOX IMVI melanoma 109% | SK-MEL-28 melanoma 123%
